Sampled rows, rich in hits. Any-hit rate of the full collection: about 19%.
DT40 TDP1 CPT: qHTS for Inhibitors of human tyrosyl-DNA phosphodiesterase 1 (TDP1): qHTS in cells in presence of CPT; actives 12% (n = 420,000); AID 686979, 2013; Potency, µM (series often up to 46.2 µM), for the others: at the top dose activity change, negative = growth inhibition, actives largely listed as inhibitors; chicken DT40 Tdp1-/-;hTDP1 cells + 20 nM CPT, ATP luminescence, 48 h; further: potency means the concentration at half of the fitted maximal effect; nearly all actives have a fitted effect of over 55% in size
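Chicken DT40 Tdp1-/- cells stably complemented with human TDP1 were seeded at 400 cells/well in medium containing 20 nM camptothecin, exposed to pin-transferred compounds, and grown at 37 °C for at least 48 hr. Viability was read as ATP luminescence.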
IL-1B inflam inh: qHTS for Inhibitors of Inflammasome Signaling: IL-1-beta AlphaLISA Primary Screen | activity change, % at 57.5 µM | THP-1 LPS/ATP IL-1B secretion, AlphaLISA, 16 h; hits give low values | actives 4.7% (n = 360,000); in the data active means activity change below about -50%; inconclusive means mostly about -30% to -49%
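Secreted IL-1B measured by AlphaLISA bead assay after 16 h compound exposure of THP-1 cells; compounds (final up to 57.5 uM) added 1 h before LPS (250 ng/mL) and ATP (1.25 mM) stimulation; lower signal means less secretion.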
DT40 TDP1 no CPT: qHTS for Inhibitors of human tyrosyl-DNA phosphodiesterase 1 (TDP1): qHTS in cells in absence of CPT. AID 686978, 2013. actives 15% (n = 420,000). DT40 Tdp1-/- hTDP1 cells, no CPT, ATP luminescence, 48 h. Potency, µM (series often up to 46.2 µM), for inactives: at the top dose activity change, negative = growth inhibition, hits mostly inhibitors; further: potency means the concentration at half of the fitted maximal effect; nearly all actives have a fitted effect of over 55% in size
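Growth of hTDP1-complemented DT40 Tdp1-knockout cells is measured by ATP luminescence after at least 48 hr compound exposure at 37 °C, with DMSO substituting for the 20 nM CPT used in the parallel screen.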
HT1080NT lethal: qHTS for induction of synthetic lethality in tumor cells producing 2HG: qHTS for the HT-1080-NT fibrosarcoma cell line; HT-1080-NT fibrosarcoma viability, CellTiter-Glo ATP luminescence, 48 h; actives 1.6% (n = 360,000); Potency, µM (doses to about 46.1 µM), for the others: at the top dose activity, negative = less viability, most hits filed as cytotoxic; AID 686970, 2013;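 further: NT is the 2HG producing partner of a matched IDH1 knockdown line; potency means the concentration at half of the fitted maximal effect; 0% = DMSO-treated cells and -100% = media-only wells without cells; nearly all actives have a fitted effect of over 55% in size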
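Toxicity toward the 2HG-producing NT line was scored as %Activity, normalised to DMSO and no-cell wells, from CellTiter-Glo luminescence after 48 hours' treatment.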
HT1080 IDH1KD tx: qHTS for induction of synthetic lethality in tumor cells producing 2HG: qHTS for the HT-1080-IDH1KD cell line; HT-1080 IDH1 knockdown viability, ATP luminescence, 48 h; Potency, µM (doses to about 46.1 µM), for the others: at the top dose activity, negative = toxicity, actives largely listed as cytotoxic; actives 2% (n = 360,000); AID 686971, 2013;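 further: potency means the concentration at half of the fitted maximal effect; 0% = DMSO wells and -100% = cell-free medium wells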
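Assay cells: HT-1080 with IDH1 knockdown, 750 per well, RPMI/5% FBS. Exposure: 48 h at 37 °C following 2 h pre-incubation. Read: CellTiter-Glo luminescence; fitted concentration-response, curve class assigned.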
Active calls of the source: *; i = inactive; ? = inconclusive; . = no result shown; ! = not active in a repeat; [ ] = dose if it differs, or a comment. Unless noted, the call rests on the fitted dose curve; in most records, active means well fitted curve in the direction sought with a large enough effect; inconclusive means small, poorly fitted or top-dose-only effect, or another doubt; inactive means no such curve, though single readings can be large; an effect the other way counts as inactive or inconclusive. Unless noted, on the % scale 0 is the no-effect control and ±100 the full control effect.

SMILES	DT40 TDP1 CPT	IL-1B inflam inh	DT40 TDP1 no CPT	HT1080NT lethal	HT1080 IDH1KD tx
COc1cc(/C=C/c2nc(-c3ccccc3O)n[nH]2)cc(OC)c1OC	20.6µM*	-120.6*	14.6µM*	?	?
O=[N+]([O-])c1ccc(C(O)CN2CCN(Cc3ccccc3)CC2)cc1 (centres undefined)	6.8%	14.4	7.1%	1.4%	-8.1%
C/C(=C\c1ccccc1)C(=O)N1CCN(c2cccc(C(F)(F)F)c2)CC1	5.6%	-64.9*	-7.8%	-0.2%	-8.7%
CC1=C(C(=O)OC2CCCCC2)C(c2cccnc2)n2nnnc2N1 (centres undefined)	8.2µM*	-10.5	11.6µM*	-2.9%	-8.2%
COc1ccc(CNC(=O)[C@@H]2CC=C[C@@H]3CCN(Cc4ccc(OC)c(OC)c4)C(=O)[C@@H]32)cc1	-15.1%	.	-13.4%	.	.
CCOc1ccc(C2c3[nH]c4ccccc4c3CCN2C(=O)Cn2cncn2)cc1 (centres undefined)	2.2%	3.6	-26.7%	?	?
C=CCc1cccc2cc(C(=O)OCC(=O)c3ccccc3)c(=O)oc12	1.6%	27.0	-20.5%	2.8%	4.3%
Cc1c(C)n(CCCN(C)C)c2ncnc(NCc3ccccc3)c12	3.2%	?	-17.3%	-3.6%	-19.6%
Nc1ncnc2nn(C3OC(CO)C(O)C3O)nc12 (centres undefined)	4.11µM*	52.6	1.84µM*	?	13µM*
Cc1ccccc1C(=O)O[C@H]1[C@H](Cc2ccccc2)NS(=O)(=O)[C@H]2CC3C=C[C@]12O3	?	2.4	20µM*	0.5%	-6.5%
COc1cc2c(cc1OC)C(COc1cc(C)cc(C)c1)N(C(=O)COc1ccccc1)CC2 (centres undefined)	?	.	23.1µM*	.	.
CC(=O)Nc1ccc(OCc2cn(CC(=O)c3ccc(O)cc3)nn2)cc1	-14.6%	-11.7	-11.9%	-3.6%	-29.7%
O=C(C1CC1)N1CCC(c2nc(-c3ccc(S(=O)(=O)NCC4CCCO4)cc3)no2)CC1 (centres undefined)	12.6µM*	0.0	14.1µM*	?	-25.9%
Cn1nc(C(=O)N2CCN(c3cccc(Cl)c3)CC2)c2c1-c1ccccc1S(=O)(=O)C2	18.4µM*	-22.1	?	-1.8%	-4.4%
C=C1CCC[C@]2(C)C[C@H]3OC(=O)C(CN[C@@H](C)c4ccccc4)[C@H]3CC12 (some centres undefined)	?	-86.9*	?	-12.5%	-8.9%
CCCCC(=O)NNC(=S)NC(=O)c1ccc([N+](=O)[O-])cc1	?	29.6	29.1µM*	3.7%	-22.7%
COc1cc(OC)cc(C2=Cc3ccccc3C(CC(C)=O)N2c2ccc(-c3cncnc3)cc2)c1 (centres undefined)	18.4µM*	0.0	16.4µM*	19.3%	2.8%
Cn1c(CN2CCOCC2)nc2cc(NC(=O)c3ccccc3Cl)ccc21	-14.5%	7.6	-15.2%	2.1%	13.2%
O=C(CC1SC(=O)N(c2ccccc2)C1=O)Nc1cccc2ccccc12 (centres undefined)	3.26µM*	-0.4	5.17µM*	-2.2%	-2.3%
CCOc1ccc(-n2c(C)cc(/C=N/N(C)C)c2C)cc1	9.2µM*	27.5	7.31µM*	-7.5%	0.3%
Cc1cnc(C(=O)OCC(=O)c2ccc(-c3ccccc3)cc2)cn1	0.4%	19.8	-3.5%	-2.8%	-0.4%
CCOc1ccccc1NC(=O)Cn1nnc2sc3c(c2c1=O)CCC(C(C)(C)C)C3 (centres undefined)	14.6µM*	.	5.17µM*	.	.
O=C1NC(CCc2ccccc2)C(=O)N1CCOc1ccccc1 (centres undefined)	-14.7%	13.5	0.0%	2.8%	0.0%
Cc1ccc(C(C)C)c(OCC(=O)Nc2cccc(-c3nc4ncccc4o3)c2)c1	20.6µM*	.	20.6µM*	.	.
Cc1cccc(N2CCN(C(=O)c3ccc(N4CCCC4=O)cc3)CC2)c1C	11.6µM*	-25.2	23.1µM*	10.0%	-1.0%
SMILES	DT40 TDP1 CPT	IL-1B inflam inh	DT40 TDP1 no CPT	HT1080NT lethal	HT1080 IDH1KD tx
Nc1ccc(-c2nc3ccc(C(=O)O)cc3s2)cc1	-29.8%	4.4	-26.4%	-24.0%	?
COc1ccc(NC(=O)CN(C)C(=O)c2cccc(S(=O)(=O)Nc3ccc(F)cc3)c2)cc1	-19.0%	-10.0	-16.4%	-7.4%	-1.3%
CCOC1=C2[C@@H](CN(S(=O)(=O)c3ccc(C)cc3)[C@H]2c2ccccc2F)[C@H]2C(=O)N(CC)C(=O)[C@H]2C1	?	35.7	?	2.8%	6.1%
CCCS(=O)(=O)N1CCC(C(=O)NCCCN(CC)c2cccc(C)c2)CC1	?	-5.3	?	-11.2%	-1.8%
Cc1cccc(N2CCN(C(=O)c3cccn3-c3nnc(N4CCCCC4)s3)CC2)c1C	23.1µM*	.	23.1µM*	.	.
Cc1ccc([C@H]2C[C@@H](n3cc(-c4ccc(F)cc4)nn3)[C@H](O)CN2C(=O)C2CCCCC2)cc1	3.5%	-25.7	?	1.2%	-2.8%
C=CCn1c(SCC(=O)N2CCCCCC2)nc2ccccc2c1=O	?	-15.8	?	-2.4%	-2.4%
CC(C)N1CC(C(=O)Nc2ccc(F)c(Cl)c2)CC1=O (centres undefined)	1.8%	?	11.3%	-5.7%	-8.2%
COc1ccc(NS(=O)(=O)c2cc(NC(=O)c3ccc(Cl)cc3)ccc2N2CCOCC2)cc1	2.59µM*	-25.9	2.31µM*	2.31µM*	2.59µM*
C=CCNC(=O)CN1CCN(C(c2ccccc2)c2ccccc2)CC1	?	31.6	?	6.3%	0.9%
CCN(CCCNC(=O)C1CCN(S(=O)(=O)N2CCOCC2)CC1)c1cccc(C)c1	?	-13.4	16.4µM*	0.5%	0.0%
CNc1oc(-c2ccccc2Cl)nc1P(=O)(c1ccccc1)c1ccccc1	?	-78.5*	14.6µM*	?	?
CCN(CC)CCCNC(=O)c1cc2c(=O)n(C)c3ccccc3c2n1C	?	-86.8*	?	-15.3%	-6.3%
CCn1c(=N)n(CC(=O)c2ccc(Cl)c(Cl)c2)c2ccccc21	25.9µM*	-72.9*	20.6µM*	?	23.1µM*
CCCc1cc(=O)oc2cc(C)cc(OCC(=O)NCc3cccnc3)c12	-2.1%	-12.2	-4.2%	1.5%	-3.2%
CC(Nc1ccc(-c2nc(-c3ccncc3)no2)cc1[N+](=O)[O-])c1ccccc1 (centres undefined)	-17.8%	.	-21.3%	.	.
CCc1cccc(OCC(O)Cn2c(N3CCCCC3)nc3c2c(=O)[nH]c(=O)n3C)c1 (centres undefined)	8.2µM*	?	7.31µM*	9.1%	6.0%
COCCNc1nc(NC(C)C)nc2ccsc12	-29.6%	0.0	-21.8%	29.7%	21.4%
CCCCc1cc(=O)oc2cc(C)c(CN3CCCC3)c(O)c12	-29.4%	5.6	?	?	-4.1%

Compound activity from PubChem.
